# Laboratory results as given in the supplement of paper PMC12636033.
# ± gives the standard deviation of the averaged measurements. The full ranking holds about 33,000 sequences; the median of “E-score (rank enrichment, -0.5 to 0.5)” is about -0.0043, and the highest 2% start at about 0.24. The list comes from a sample in which the highest values are over-represented; it also holds similar and randomly drawn sequences.
# Test system: 2Sp-muMax20 (muMax20 with two 2,6-bis(methyl)pyridine Cys staples)
# Experiment: PBM 8-mer E-score (E-score (rank enrichment, -0.5 to 0.5)); higher = stronger preferential binding
# Description: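 Protein binding microarray (universal PBM chip covering all 10-mers in fixed probe flanks) with chemically synthesized human Max(13-93) bHLH-LZ analogs (not full-length Max) bearing noncanonical residues (hArg, Tha, Aib, Nle at 65) and aromatic Cys staples. Read-out per 8-mer (and its reverse complement): E-score (rank-based enrichment, -0.5 to 0.5) and Z-score of median probe intensity.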
row,Sequence,PBM 8-mer E-score
1,ATAACTTA,0.14 ± 0.043
2,AGCATGAT,0.131 ± 0.051
3,CATACGTA,0.297 ± 0.012
4,ACGCGCGC,0.206 ± 0.0084
5,CAAGGACC,-0.223 ± 0.048
6,AGGAGGGC,-0.104 ± 0.14
7,ATATTAGC,0.166 ± 0.0073
8,ATACCCAC,0.197 ± 0.059
9,GCGCACTA,0.0235 ± 0.033
10,CGCGCGCG,0.2 ± 0.077
11,TCCCGCCA,-0.0738 ± 0.002
12,ATATAATG,0.235 ± 0.0039
13,ACCAAATG,-0.043 ± 0.09
14,TACGCTAA,0.218 ± 0.0075
15,ATGTAAAA,0.274 ± 0.016
16,CCCAATTC,0.246 ± 0.083
17,GAAACATC,-0.0525 ± 0.05
18,CCATTATA,0.257 ± 0.045
19,AATATAAT,0.22 ± 0.015
20,TGGGCCAA,-0.0226 ± 0.046
21,CTTATCGA,0.0942 ± 0.054
22,ACTATCTC,-0.108 ± 0.18
23,AATTCTAA,0.133 ± 0.092
24,GCGCGCGA,0.149 ± 0.071
25,ACCCAGCA,-0.107 ± 0.015

row,Sequence,PBM 8-mer E-score
1,AGATGGGC,-0.0126 ± 0.1
2,CTATAATA,0.0904 ± 0.023
3,CTAAGTTA,0.0843 ± 0.017
4,CTTTTTCA,0.0855 ± 0.061
5,ACATACAG,0.191 ± 0.11
6,CATTCACA,0.248 ± 0.016
7,AATGGCAA,0.00112 ± 0.089
8,AGGGTCTG,-0.168 ± 0.019
9,AGACATAG,0.0229 ± 0.087
10,GGATTCTA,0.0681 ± 0.064
11,ATCAACTC,0.0114 ± 0.058
12,GTCTAGTA,0.246 ± 0.021
13,GGGGTCGA,-0.0201 ± 0.04
14,CTACATTC,0.0778 ± 0.03
15,CCATCGGG,-0.247 ± 0.14
16,CCCAATTA,0.203 ± 0.057
17,ATATACTA,0.285 ± 0.027
18,AATGACAA,0.179 ± 0.025
19,CCTGCCAC,-0.0854 ± 0.043
20,ACGCCCCA,0.284 ± 0.013
21,ATGTGTTC,-0.00117 ± 0.0014
22,AACGTCTG,-0.086 ± 0.17
23,AGCATGCA,0.301 ± 0.023
24,CTATGTGC,0.13 ± 0.017
25,ATGGGATA,0.179 ± 0.02

row,Sequence,PBM 8-mer E-score
1,ATTATATG,0.198 ± 0.017
2,GCTAACAA,-0.0747 ± 0.062
3,CGCTCCGC,-0.154 ± 0.17
4,ATGAAAGA,0.095 ± 0.12
5,ACTGCTGC,0.0474 ± 0.025
6,GTATGAGA,0.124 ± 0.0095
7,CACAGGGC,-0.258 ± 0.027
8,CTTATCAC,0.00992 ± 0.026
9,ACTACACG,0.134 ± 0.1
10,AGACAGGG,-0.0986 ± 0.041
11,GCAATCCC,0.107 ± 0.035
12,CCCCTTCA,0.248 ± 0.1
13,GGTCGGGA,-0.25 ± 0.0058
14,ACACGTGA,0.412 ± 0.034
15,CACGTGAA,0.392 ± 0.022
16,GATCCGAC,-0.198 ± 0.026
17,AGAGCCAA,0.00188 ± 0.0012
18,CTGTGAAA,-0.00932 ± 0.11
19,CTTCTTTA,0.245 ± 0.01
20,ATGCATCA,0.347 ± 0.046
21,ACATAGTA,0.118 ± 0.076
22,CCCTCGCA,0.109 ± 0.031
23,ATTATAAG,0.28 ± 0.0046
24,GACTATAA,0.0335 ± 0.072
25,TAGCGCTA,-0.00743 ± 0.0017

row,Sequence,PBM 8-mer E-score
1,CCTCAGAG,-0.228 ± 0.044
2,CATAATTC,-0.0185 ± 0.041
3,ACCCCAAT,0.248 ± 0.017
4,AAAATAAA,0.103 ± 0.018
5,ACCACCCG,-0.146 ± 0.077
6,CTCCCCAG,0.191 ± 0.064
7,GTGACTAA,0.0929 ± 0.037
8,AGCCTTTG,-0.0519 ± 0.04
9,GACACCGA,-0.215 ± 0.025
10,AAGTTATA,0.0392 ± 0.07
11,ATTATAAT,0.169 ± 0.1
12,AGACATAT,0.249 ± 0.0045
13,CCACATAA,0.0944 ± 0.027
14,AACCCCGA,0.0376 ± 0.019
15,AACACTCC,-0.151 ± 0.012
16,CCCCCGCC,-0.0595 ± 0.056
17,ACCTGTGC,-0.0312 ± 0.029
18,CCCGCACA,-0.141 ± 0.011
19,GCGAAGGA,-0.1 ± 0.011
20,GGATTACC,0.0419 ± 0.024
21,TGGGAGAA,0.0249 ± 0.058
22,GCAAGCAC,-0.00775 ± 0.028
23,CCTCGCGC,-0.0606 ± 0.077
24,CATGATAA,0.267 ± 0.065
25,ACGTTACT,0.097 ± 0.078

row,Sequence,PBM 8-mer E-score
1,GATTCAAA,0.0206 ± 0.051
2,ATCATATA,0.254 ± 0.041
3,GTAGCTTA,0.179 ± 0.047
4,AGTGGGGG,-0.0461 ± 0.0062
5,CGGCCAGC,-0.103 ± 0.0057
6,ACCACTTC,0.0215 ± 0.0022
7,GACGCGGC,-0.08 ± 0.03
8,GCATGTTA,0.252 ± 0.095
9,GCTCCGAC,-0.215 ± 0.035
10,ATGTGTTA,0.197 ± 0.14
11,AAGGCCGC,-0.0467 ± 0.032
12,ACTATAAT,0.1911 ± 0.00057
13,ATCTTAGA,0.0255 ± 0.036
14,CCCCGCCA,0.246 ± 0.071
15,ATTACTGA,0.103 ± 0.074
16,CCCCCACG,0.0635 ± 0.0042
17,AATGTACA,0.0795 ± 0.02
18,CAACCCAA,0.0124 ± 0.094
19,CGTTGAAC,-0.0586 ± 0.068
20,ATAACAGG,-0.0186 ± 0.03
21,GTCGCGAA,-0.143 ± 0.017
22,TACAATAA,0.321 ± 0.051
23,CTCAGGTC,-0.298 ± 0.018
24,ATAAAAAG,0.315 ± 0.0042
25,AACATAAT,0.285 ± 0.053

row,Sequence,PBM 8-mer E-score
1,CCGCCCCC,-0.261 ± 0.11
2,GTATAAAA,0.278 ± 0.035
3,ACAGTGGC,-0.0719 ± 0.054
4,ATAGTAAT,0.19 ± 0.084
5,CGGGACCG,-0.357 ± 0.032
6,CGTACGAA,0.19 ± 0.0087
7,ATGATGTA,0.131 ± 0.049
8,AGCACCGA,-0.129 ± 0.026
9,ATATATCG,0.0892 ± 0.031
10,AGTTAATA,0.138 ± 0.027
11,CGCTCCTA,-0.177 ± 0.024
12,ACACACTA,0.158 ± 0.0088
13,AAAATAAC,0.2 ± 0.041
14,AACCGGAA,-0.0983 ± 0.0079
15,GTGATGCA,0.186 ± 0.078
16,GACAGGTC,-0.12 ± 0.088
17,CATGTACC,-0.115 ± 0.026
18,ATATAACA,0.184 ± 0.057
19,CTCATGAA,0.0567 ± 0.055
20,TCCTTTAA,0.0188 ± 0.023
21,ATATTGAA,0.0994 ± 0.059
22,AAGCATGC,0.309 ± 0.047
23,TACTTCAA,0.243 ± 0.013
24,GTTGTTTA,0.247 ± 0.0077
25,AAAAGCGA,0.147 ± 0.046

row,Sequence,PBM 8-mer E-score
1,AGATACCC,0.264 ± 0.0095
2,CGCCTTCA,-0.00719 ± 0.17
3,GAATACGC,0.0401 ± 0.069
4,GATCTTGA,0.263 ± 0.086
5,CTTGCGCA,0.266 ± 0.0099
6,AAAATCAC,0.28 ± 0.0095
7,GAACGCAC,-0.0274 ± 0.025
8,CTAATATC,0.173 ± 0.038
9,GCTTATTA,0.172 ± 0.037
10,ACTACACA,0.317 ± 0.02
11,CTGGGTCA,-0.0254 ± 0.017
12,ATATAACC,0.134 ± 0.069
13,GCGGCGTA,0.0259 ± 0.057
14,GCTGAGAC,-0.0936 ± 0.027
15,AAGGTTTA,-0.18 ± 0.048
16,AATATTCT,0.231 ± 0.057
17,AGTAGGAG,-0.0281 ± 0.053
18,CTCTTGGA,-0.112 ± 0.014
19,AGTATACC,0.0537 ± 0.062
20,ATCGTAAG,-0.0242 ± 0.048
21,AACGGCCT,0.275 ± 0.0083
22,CACACATA,0.061 ± 0.0022
